Experimental data published in PubChem BioAssay AID686979 (National Center for Advancing Translational Sciences (NCATS), 2013).
Several values for one entry are separate records, joined by “and”; a condition that tells them apart may be missing. Equal values may be shown once. Screen size: about 420,000 compounds; about 50,000 (12%) were called active. Roughly 26% stayed inconclusive and do not appear here. The list comes from a sample in which actives are over-represented; it also holds similar structures and randomly drawn compounds. A call without a number means that no potency is given here. A number with no mark means an inactive call. The call rests on the fitted dose curve; in most records, active means well fitted inhibition curve with a large enough effect; inconclusive means small, poorly fitted or top-dose-only effect; inactive means flat fitted curve, though single readings scatter.
Potency means the concentration at half of the fitted maximal effect.

Assay: qHTS for Inhibitors of human tyrosyl-DNA phosphodiesterase 1 (TDP1): qHTS in cells in presence of CPT; further: nearly all actives have a fitted effect of over 55% in size
Conditions: chicken DT40 Tdp1-/-;hTDP1 cells + 20 nM CPT, ATP luminescence, 48 h; series mostly up to 46.2 µM
Procedure, shortened: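 Chicken DT40 Tdp1-/- cells complemented with human TDP1, 400 cells/well, exposed to compounds plus 20 nM camptothecin for at least 48 h at 37 C; viability read as ATP content by CellTiter-Glo luminescence.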
With `Cc1ccc(-n2c(-c3ccc(Cl)cc3)n[nH]c2=S)cc1` the Potency was “inactive”.
For `Cc1ccc(Cc2cnc(N)s2)o1`, the Potency was “inactive”.
In the case of `COc1ccc(-n2c(=O)c(C)nc3cnc(N4CCOCC4)nc32)cc1`, the Potency is reported as “inactive”.
With `O=C(CN1CCOCC1)Nc1cccc([N+](=O)[O-])c1` the Potency was “inactive”.
With `COc1ccc(CNc2nc3c(c(=O)[nH]c(=O)n3C)n2Cc2ccccc2)cc1` the Potency was “inactive”.
For `CCOC(=O)c1sc(NC(=O)C(CC)Sc2nccn2C)nc1C` (stereo not drawn), the Potency was “inactive”.
With `Cc1ccn(-c2cccc(-n3ccc(C)n3)n2)n1` the Potency was “inactive”.
With `CCCCN1C(=O)C(=O)N(CC(=O)Nc2cccc(C(C)=O)c2)C1=O` the Potency was “inactive”.
In the case of `O=C(c1cc(-c2ccc(F)cc2)on1)N1CCN(c2ccc(F)cc2)CC1`, the Potency is reported as “inactive”.
For `COc1ccccc1C(=O)NCCC(=O)NC(C)CCc1ccccc1` (stereo not drawn), the Potency was “inactive”.
With `O=c1cc(CCl)nc2scc(-c3ccccc3)n12` the Potency was 14.6 µM (active).
For `Cc1nc(C(F)(F)F)ccc1C(=O)N1CCC1(C)C(=O)NS(=O)(=O)c1ccc(F)cc1F` (stereo not drawn), the Potency was “inactive”.
For `COc1ccc(C(=O)COC(=O)c2c(C)noc2C)cc1Cl`, the Potency was “inactive”.
In the case of `CN(CC(=O)Nc1ccc(Cl)cc1)C(=O)CNC(=O)c1ccc2ccccc2c1`, the Potency is reported as “inactive”.
In the case of `Cc1nc2ccc(S(=O)(=O)N(C)CC(=O)NC(C)c3ccccc3)cc2s1` (stereo not drawn), the Potency is reported as “inactive”.
For `COc1cccc(-n2c(N)cc(=O)nc2SCC(=O)Nc2cc(C)on2)c1`, the Potency was “inactive”.
With `Cc1nc2ccc(C(=O)O)cc2[nH]1` the Potency was “inactive”.
In the case of `COC(=O)Nc1nc2ccc(Sc3ccccc3)cc2[nH]1`, the Potency is reported as 651 nM (active) and 360 nM (active) and 517 nM (active).
In the case of `CC1=CC(=NNS(=O)(=O)c2ccc([N+](=O)[O-])cc2)CC(C)(C)C1`, the Potency is reported as “inactive”.
In the case of `C[C@H](NC(=O)CC[C@H]1O[C@@H](n2ccc(=O)[nH]c2=O)[C@H](O)[C@@H]1O)c1cccc2ccccc12`, the Potency is reported as “inactive”.
In the case of `CN1C(=O)c2ccc(C(=O)Nc3ccc(Br)cn3)cc2C1=O`, the Potency is reported as “inactive”.
With `CCCOc1ccc(/C=N/NC(=O)C2CC2)c(OCCC)c1` the Potency was “inactive”.
With `Cc1nc2ccccc2cc1OCc1ccc(F)cc1` the Potency was 11.6 µM (active).
With `COc1ccc2c(c1)c(=O)c(S(=O)(=O)c1ccc(F)cc1)cn2CC(=O)Nc1ccc(C)cc1C` the Potency was “inactive”.
For `Cc1cc(S(=O)(=O)N2CCOCC2)ccc1OCC(=O)N1CCOCC1`, the Potency was “inactive”.
With `C=C(C)C(=O)O[C@H]1C/C(C)=C\C(=O)/C=C(\C)[C@H](O)[C@@H]2OC(=O)C(=C)[C@@H]21` the Potency was 0.58 µM (active).
For `N#C/C(=C(/O)COc1cccc2ccccc12)c1nc2ccccc2[nH]1`, the Potency was “inactive”.
For `CCc1ccc(N(C(=O)c2csnn2)C(C(=O)NC2CCCCC2)c2ccncc2)cc1` (stereo not drawn), the Potency was “inactive”.
For `CCOC(=O)c1cccc(NS(=O)(=O)c2cc(-c3cnc(C)o3)ccc2OC)c1`, the Potency was 10.3 µM (active).
In the case of `CC(=O)Nc1ccc(Nc2ncnc3c2nnn3Cc2ccccc2Cl)cc1`, the Potency is reported as “inactive”.
With `O=C(NCCc1ccc(C(F)(F)F)cc1)c1ccc2c(c1)OCO2` the Potency was “inactive”.
In the case of `CCC(=O)N1c2ccccc2NC2=C(C(=O)CCC2)C1c1ccco1` (stereo not drawn), the Potency is reported as “inactive”.
In the case of `CCOC(=O)c1cc2c(=O)n3ccccc3nc2n(CC(C)C)c1=NC(=O)c1c(-c2c(F)cccc2Cl)noc1C`, the Potency is reported as 16.4 µM (active) and 8.2 µM (active).
In the case of `Cc1ccc(S(=O)(=O)N2CCN(C(=O)CN3C(=O)NC(C)(c4ccc(Cl)cc4)C3=O)CC2)c(C)c1` (stereo not drawn), the Potency is reported as 23.1 µM (active).
In the case of `O=C1CC[C@@H]2CC3(C[C@@H]4CCN1[C@H]24)Nc1cc([N+](=O)[O-])ccc1NC3=NC1CCCCC1` (stereo partly drawn), the Potency is reported as “inactive”.
For `O=C(Nc1ccccc1Cl)N1CCN(c2ccc3nncn3n2)CC1`, the Potency was “inactive”.
For `c1ccc2cc3[nH]c(CN4CCCCC4)nc3cc2c1`, the Potency was “inactive”.
With `Cc1noc(C)c1CSCC(=O)Nc1nc2ccc(Oc3ccccc3)cc2s1` the Potency was “inactive”.
With `COc1ccc(NC(=O)CSc2nnnn2-c2cccc(OC)c2)cc1` the Potency was “inactive”.
With `O=C(Cn1nnc(-c2ccccc2)n1)NCc1ccc2c(c1)OCO2` the Potency was “inactive”.
For `Cc1ccc(-c2csc(NC(=O)Cc3cccs3)n2)cc1C`, the Potency was “inactive”.
In the case of `CCOc1cc(C(=O)Nc2c(C)ccc3nsnc23)cc(OCC)c1OCC`, the Potency is reported as “inactive”.
In the case of `CC1CC(=S)Nc2ccccc2N1Cc1ccccc1` (stereo not drawn), the Potency is reported as “inactive”.
For `O=C(COC(=O)c1ncc(Cl)c(Cl)c1Cl)NCc1ccccc1`, the Potency was “inactive”.
For `O=c1c(NCc2cccs2)nccn1-c1ccccc1`, the Potency was “inactive”.
With `O=c1cc(CO)oc(C(Nc2cccc(C(F)(F)F)c2)c2ccccn2)c1O` (stereo not drawn) the Potency was “inactive”.
In the case of `CCCNC(=O)C(CC)n1nc(CC)n2c(cc3oc(C)cc32)c1=O` (stereo not drawn), the Potency is reported as 25.9 µM (active).
For `CCOc1ccc(-c2cc3nc(C4CCN(C(=O)OC(C)(C)C)CC4)c(C(=O)Nc4cccc(CC)c4)cn3n2)cc1`, the Potency was 23.1 µM (active).
In the case of `COc1cc(/C=C2\SC(=S)N(Nc3ncc(C(F)(F)F)cc3Cl)C2=O)cc(OC)c1OC`, the Potency is reported as “inactive”.
In the case of `CN(O)C(=S)c1ccccc1`, the Potency is reported as 0.13 µM (active).
In the case of `CCOn1c(SC(C)C)nc2ccccc2c1=O`, the Potency is reported as “inactive”.
With `O=C1c2ccccc2-c2ccccc2NC1O` (stereo not drawn) the Potency was “inactive”.
For `OC(c1ccc(Cl)c(F)c1)c1ncc(-c2ccccc2Cl)[nH]1` (stereo not drawn), the Potency was “inactive”.
With `Nc1nc2c(ncn2[C@@H]2O[C@H](CNCc3ccc(OCCCN4CCOCC4)cc3)[C@@H](O)[C@H]2O)c(=O)[nH]1` the Potency was “inactive”.
In the case of `Cc1ccc(OCCNC(=O)CNC(=O)c2ccc(C)c(C)c2)cc1`, the Potency is reported as “inactive”.
In the case of `CCc1ccc(C(=O)N2CCN(S(=O)(=O)c3sc(C(=O)O)c(C)c3C(=O)O)CC2)cc1`, the Potency is reported as “inactive”.
With `C=C1O[C@@](CO)(n2cnc3c(N)ncnc32)[C@H](O)[C@@H]1O` the activity change, negative = growth inhibition was 9.16% [at 92.5 µM].
In the case of `Fc1ccccc1C(c1nnnn1Cc1ccc2c(c1)OCO2)N1CCN(Cc2ccccc2)CC1` (stereo not drawn), the Potency is reported as 14.6 µM (active).
In the case of `O=S(=O)(Nc1ccccc1)c1ccc(NS(=O)(=O)c2cccs2)cc1`, the Potency is reported as “inactive”.
With `O=C(CN1CCN(c2ccccn2)CC1)Nc1ccc(Br)cc1` the Potency was “inactive”.
In the case of `COc1cccc(CN(C)CC(=O)Nc2sc3c(c2C#N)CCC3)c1`, the Potency is reported as “inactive”.
In the case of `Cc1[nH]n(-c2ccc([N+](=O)[O-])cc2)c(=O)c1C=NCCN1CCN(C(=O)c2ccccc2F)CC1`, the Potency is reported as 9.2 µM (active).
For `Cc1cccc(NC(=O)CCn2c(=O)oc3ccccc32)c1`, the Potency was “inactive”.
For `Cc1cccc(-n2c(SCC(N)=O)nc3c(c2=O)C2(CCCCC2)Cc2ccccc2-3)c1`, the Potency was “inactive”.
For `CC(=O)Nc1cc(C(=O)N2CCc3c(Cl)cccc3C2)cc2ncn(CCc3ccccn3)c12`, the activity change, negative = growth inhibition was -10.1% [at 9.04 µM].
In the case of `O=S(=O)(Nc1ccc2ccccc2c1)N1CCCCC1`, the Potency is reported as “inactive”.
For `CSc1nc(N(C)NC(=O)c2cccc(C)c2)c2ccccc2n1`, the Potency was 0.0517 µM (active).
In the case of `COc1ccc(C(=O)CSc2nccc(=O)[nH]2)cc1`, the Potency is reported as “inactive”.
With `COc1ccc(NC(=O)C(Br)C(C)C)cc1` (stereo not drawn) the Potency was “inactive”.
With `COc1ccc(OC)c(NC(=O)C2CCCN2S(=O)(=O)c2ccc3c(c2)CC(C)N3C(C)=O)c1` (stereo not drawn) the Potency was 20.6 µM (active).
With `Cc1oc(C(N)=O)cc1COc1ccc(C(N)=O)cc1` the Potency was “inactive”.
With `CO[C@H]1[C@@H](O)[C@H](N)[C@@H](O[C@H]2O[C@H]([C@H](C)N)CC[C@H]2N)[C@H](O)[C@@H]1N(C)C(=O)CN` the Potency was “inactive”.
For `C=CCOc1cccc(C2C(C(=O)c3ccc(C)o3)=C(O)C(=O)N2CCCn2ccnc2)c1` (stereo not drawn), the Potency was “inactive”.
With `O=c1[nH]oc(O)c1-c1ncc(C(F)(F)F)cc1Cl` the Potency was “inactive”.
In the case of `CCOC(=O)CSc1nc2c(c(=O)n(C)c(=O)n2C)n1Cc1ccccc1F`, the Potency is reported as “inactive”.
With `Cc1ccc(NC(=O)Nc2sc3nc4n(c(=O)c3c2C)CCC(C)CC4)c(Cl)c1` (stereo not drawn) the Potency was 11.6 µM (active).
With `Cc1ccccc1OCc1nc2c3cnn(-c4ccccc4F)c3ncn2n1` the Potency was “inactive”.
With `Cc1ccc(Cc2c(-c3ccco3)nc3ccc(Cl)cn23)cc1` the Potency was 8.2 µM (active).
For `Cc1ccnc(NC(=O)c2ccco2)n1`, the Potency was “inactive”.
For `COc1cc(Cl)c(C)cc1NC(=O)CSc1nnc(CN2CCCC2)o1`, the Potency was “inactive”.
For `O=S(=O)(Nc1ccc(-c2ccc(N3CCOCC3)nn2)cc1)c1cc(Cl)ccc1Cl`, the Potency was “inactive”.
With `Cc1ccccc1OCC(=O)Nc1ccc(N2CCN(C(=O)C(C)C)CC2)c(Cl)c1` the Potency was 13 µM (active).
In the case of `C=CCC1(CC=C)CCCN1C(=O)CC1C(=O)NCCN1Cc1ccccc1OC` (stereo not drawn), the Potency is reported as “inactive”.
With `Cc1noc(C)c1CCC(=O)N1CCCC(CO)(Cc2ccccc2)C1` (stereo not drawn) the Potency was “inactive”.
For `Cc1ccc2nc(COc3ccccc3NC(=O)Nc3ccc(F)c(Cl)c3)cc(=O)n2c1`, the Potency was 11.6 µM (active).
For `COCc1c(C(=O)OCC(=O)Nc2ccc(OC(F)F)cc2)oc2ccccc12`, the Potency was “inactive”.
For `CCCCOc1ccc(CSC(=N)N)cc1[N+](=O)[O-]`, the Potency was 13 µM (active).
For `CCOc1ccccc1N1CN(Cc2ccccc2)CNC1=S`, the Potency was “inactive”.
In the case of `COC(=O)c1ccccc1NC(=O)C1CC(=O)N(c2ccc(OC)cc2)C1` (stereo not drawn), the Potency is reported as “inactive”.
With `CN(C)CCCNC(=S)N1CCC(c2nc3ccccc3[nH]2)CC1` the Potency was “inactive”.
With `O=C(COC(=O)CNC(=O)c1ccco1)Nc1ccc(F)cc1` the Potency was “inactive”.
In the case of `O=C(Nc1cccc(Cl)c1N1CCOCC1)c1cccnc1`, the Potency is reported as “inactive”.
In the case of `O=C(NNS(=O)(=O)c1ccc(Cl)cc1)C1CCN(Cc2ccccc2)CC1`, the Potency is reported as “inactive”.
In the case of `O=S(=O)(NC1CCCC1)c1ccc(-n2cnnn2)cc1`, the Potency is reported as “inactive”.
With `O=C(CSc1nc2ccccc2[nH]1)Nc1nc(-c2ccccc2)c(-c2ccccc2)o1` the Potency was “inactive”.
For `O=S(=O)(Nc1ccc2[nH]ncc2c1)c1ccccc1Cl`, the Potency was “inactive”.
In the case of `Cc1cc(C)cc(NS(=O)(=O)Cc2ccccc2)c1`, the Potency is reported as “inactive”.
In the case of `COCCCC1CCN(C(=O)C2CCC(=O)N(C3CCCCCC3)C2)CC1` (stereo not drawn), the Potency is reported as “inactive”.
With `CCOC(=O)c1[nH]c(C)c(C(=O)OCC(=O)N2c3ccccc3CC2C)c1C` (stereo not drawn) the Potency was “inactive”.
For `Cc1cc(Oc2ccc(Cl)cc2)nc(SCC(=O)c2ccccc2)n1`, the Potency was 23.1 µM (active).
For `CCc1cccc(NC(=O)c2cc(-c3ccccc3)n[nH]2)c1`, the Potency was “inactive”.
With `C/C(=N\NC(=S)NCc1ccccc1)C1CCCCC1` the Potency was 6.51 µM (active).
In the case of `COC(=O)C1=CN(Cc2ccc(OC)c(OC)c2)C=C(C(=O)OC)C1c1cccs1`, the Potency is reported as “inactive”.
